# Source: PubChem BioAssay
# Activity calls are given as the source filed them.
# Assays:
# [1] = test system: Plasmodium falciparum Sir2 (PF13_0152, Sir2A); assay: pfSir2 binders on small-molecule microarrays, primary screen, biochemical, small-molecule microarray, 635 nm fluorescence (AID 1098); conditions: small-molecule microarray binding, fluorescence 635 nm; higher = more signal;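 further: score merges spot fluorescence intensity with its signal-to-noise ratio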
# [2] = small-molecule microarray binders of probe aDKK1, primary screen, biochemical, biotinylated probe, 635/667 nm fluorescence (AID 1099); conditions: higher = more signal; small-molecule microarray, probe aDKK1, fluorescence unless noted;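 further: score merges 667nm spot fluorescence with signal to noise across triplicate slides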
# [3] = small-molecule microarray binders of probe aCHRDL2, primary screen, biochemical, biotinylated probe, 635/667 nm fluorescence (AID 1100); conditions: higher = more signal; small-molecule microarray, probe aCHRDL2, fluorescence unless noted
# [4] = splicing luciferase reporter signal modulators, primary screen, spliceosome inhibition project, cell-based, HEK293, splice +/- reporter (AID 1101); conditions: luminescence, 24 h; higher = more signal, called active from +8 up or from −8 down unless noted;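 further: HEK293 cells carrying a splicing-competent luciferase reporter gene; test concentration not given here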
# [5] = molecular target: Fibroblast growth factor 10 (Homo sapiens) (UniProt O15520); assay: FGF10 binders on small-molecule microarrays, primary screen, biochemical, small-molecule microarray, 635 nm fluorescence (AID 1102); conditions: FGF10 binding, fluorescence 635 nm, higher = more signal
# Fibroblast growth factor 10 (Homo sapiens), sequence (O15520 whole entry, looked up): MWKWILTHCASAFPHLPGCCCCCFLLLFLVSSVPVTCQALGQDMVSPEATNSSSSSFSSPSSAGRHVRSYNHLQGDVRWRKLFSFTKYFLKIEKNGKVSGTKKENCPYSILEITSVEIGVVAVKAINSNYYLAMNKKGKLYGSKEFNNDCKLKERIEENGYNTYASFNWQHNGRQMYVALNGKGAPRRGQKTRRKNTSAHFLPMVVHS
# [6] = test system: glycogen synthase kinase-3 (GSK3A per assay name; protocol says GSK3B); assay: GSK3 binders on small-molecule microarrays, primary screen, biochemical, small-molecule microarray, 635 nm fluorescence, GSK3A (AID 1103); conditions: small-molecule microarray binding, fluorescence 635 nm; higher = more signal; further: the record names both GSK3A and GSK3B
# [7] = molecular target: Epidermal growth factor receptor (Homo sapiens) (UniProt P00533); assay: EGFR binders on small-molecule microarrays, primary screen, biochemical, small-molecule microarray, 635 nm fluorescence (AID 1104); conditions: EGFR binding, higher = more signal;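 further: score merges 667 nm emission intensity with spot signal to noise over triplicate slides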
# Epidermal growth factor receptor (Homo sapiens), sequence (P00533 whole entry, looked up): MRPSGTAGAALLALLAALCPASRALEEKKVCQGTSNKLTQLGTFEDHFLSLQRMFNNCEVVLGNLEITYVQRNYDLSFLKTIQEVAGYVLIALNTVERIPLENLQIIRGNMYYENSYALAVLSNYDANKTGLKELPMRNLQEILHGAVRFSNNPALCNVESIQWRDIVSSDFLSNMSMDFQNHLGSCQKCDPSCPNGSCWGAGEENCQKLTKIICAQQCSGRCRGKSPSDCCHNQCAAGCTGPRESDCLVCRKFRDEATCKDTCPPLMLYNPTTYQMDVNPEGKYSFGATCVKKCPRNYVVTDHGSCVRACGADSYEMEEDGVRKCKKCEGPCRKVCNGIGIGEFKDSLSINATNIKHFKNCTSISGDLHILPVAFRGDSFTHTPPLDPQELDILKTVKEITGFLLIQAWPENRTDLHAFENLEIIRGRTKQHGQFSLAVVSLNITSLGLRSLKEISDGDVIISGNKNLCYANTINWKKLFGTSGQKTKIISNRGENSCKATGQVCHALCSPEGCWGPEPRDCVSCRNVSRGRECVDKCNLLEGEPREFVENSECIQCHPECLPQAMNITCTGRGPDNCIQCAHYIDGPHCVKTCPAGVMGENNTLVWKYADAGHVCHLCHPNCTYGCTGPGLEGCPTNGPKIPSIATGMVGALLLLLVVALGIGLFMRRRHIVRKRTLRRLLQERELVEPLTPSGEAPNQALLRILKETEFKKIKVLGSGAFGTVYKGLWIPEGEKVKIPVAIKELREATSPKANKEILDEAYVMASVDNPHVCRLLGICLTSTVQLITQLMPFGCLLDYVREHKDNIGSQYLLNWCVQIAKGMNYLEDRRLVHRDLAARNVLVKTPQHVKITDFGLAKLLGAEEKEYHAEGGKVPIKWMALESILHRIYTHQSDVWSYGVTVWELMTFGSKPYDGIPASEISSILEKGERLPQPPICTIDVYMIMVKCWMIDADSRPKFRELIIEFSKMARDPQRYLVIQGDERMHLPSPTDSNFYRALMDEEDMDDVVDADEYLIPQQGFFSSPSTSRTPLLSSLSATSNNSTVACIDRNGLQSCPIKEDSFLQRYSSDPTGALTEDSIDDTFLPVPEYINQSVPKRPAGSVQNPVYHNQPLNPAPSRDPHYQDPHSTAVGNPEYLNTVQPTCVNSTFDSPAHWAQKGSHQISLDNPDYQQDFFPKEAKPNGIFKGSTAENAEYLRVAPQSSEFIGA
# [8] = molecular target: Follistatin-related protein 3 (Homo sapiens) (UniProt O95633); assay: FSTL3 binders on small-molecule microarrays, primary screen, biochemical, small-molecule microarray, 635 nm fluorescence (AID 1105); conditions: FSTL3 binding, higher = more signal;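 further: score merges emission near 667 nm and signal to noise per printed spot across three slides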
# Follistatin-related protein 3 (Homo sapiens), sequence (O95633 whole entry, looked up): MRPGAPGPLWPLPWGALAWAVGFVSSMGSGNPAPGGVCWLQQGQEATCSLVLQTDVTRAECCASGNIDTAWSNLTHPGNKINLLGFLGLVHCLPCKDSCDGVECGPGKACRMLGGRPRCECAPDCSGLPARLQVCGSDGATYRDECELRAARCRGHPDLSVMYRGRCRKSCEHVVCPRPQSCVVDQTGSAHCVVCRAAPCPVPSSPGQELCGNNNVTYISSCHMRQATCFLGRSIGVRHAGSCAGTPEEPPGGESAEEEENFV
# [9] = molecular target: Dickkopf-related protein 1 (Homo sapiens) (UniProt O94907); assay: DKK1 binders on small-molecule microarrays, primary screen, biochemical, small-molecule microarray, 635 nm fluorescence scan (AID 1106); conditions: DKK1 binding, higher = more signal;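 further: score merges emission near 667 nm with signal to noise over three replicate slides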
# Dickkopf-related protein 1 (Homo sapiens), sequence (O94907 whole entry, looked up): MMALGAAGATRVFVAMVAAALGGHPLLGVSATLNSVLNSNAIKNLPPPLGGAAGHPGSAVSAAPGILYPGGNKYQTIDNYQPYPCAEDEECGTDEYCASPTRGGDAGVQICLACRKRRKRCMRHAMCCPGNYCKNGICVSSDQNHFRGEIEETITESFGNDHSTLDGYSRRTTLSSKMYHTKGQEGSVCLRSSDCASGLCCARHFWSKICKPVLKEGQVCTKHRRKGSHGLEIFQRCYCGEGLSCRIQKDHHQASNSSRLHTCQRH
# [10] = test system: Inhibin beta A chain (activin A); assay: INHBA (activin A) binders on microarrays, primary screen, biochemical, small-molecule microarray, 635 nm fluorescence scan (AID 1107); conditions: small-molecule microarray binding, higher = more signal;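 further: mouse activin A protein probed at 4.33 µg/mL on printed slides; score merges bound-protein fluorescence near 667 nm with spot signal-to-noise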
# [11] = test system: Human papillomavirus type 1a protein E7 (residues 44-93); assay: HPV1a E7 fragment binders on microarrays, primary screen, biochemical, small-molecule microarray, residues 44-93, 635 nm fluorescence (AID 1108); conditions: small-molecule microarray binding, fluorescence 635 nm; higher = more signal;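 further: E7 fragment applied at 1 µg/mL in TBST for 1 h at 4 C; score combines spot fluorescence with its signal to noise ratio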
# [12] = modulators of HCV replicon luciferase signal, primary screen, HCV replication inhibitor project, Huh7 cells, luciferase reporter (AID 1109); conditions: 48 h, higher = more signal;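 further: huh7 hepatoma cells harbouring a luciferase neomycin HCV replicon reporter; luciferase luminescence as measure of HCV replicon replication; test concentration not given here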
# [13] = molecular target: Left-right determination factor 2 (Homo sapiens) (UniProt O00292); assay: LEFTY2 binders on small-molecule microarrays, primary screen, biochemical, small-molecule microarray, 635 nm fluorescence scan (AID 1110); conditions: LEFTY2 binding, higher = more signal
# Left-right determination factor 2 (Homo sapiens), sequence (O00292 whole entry, looked up): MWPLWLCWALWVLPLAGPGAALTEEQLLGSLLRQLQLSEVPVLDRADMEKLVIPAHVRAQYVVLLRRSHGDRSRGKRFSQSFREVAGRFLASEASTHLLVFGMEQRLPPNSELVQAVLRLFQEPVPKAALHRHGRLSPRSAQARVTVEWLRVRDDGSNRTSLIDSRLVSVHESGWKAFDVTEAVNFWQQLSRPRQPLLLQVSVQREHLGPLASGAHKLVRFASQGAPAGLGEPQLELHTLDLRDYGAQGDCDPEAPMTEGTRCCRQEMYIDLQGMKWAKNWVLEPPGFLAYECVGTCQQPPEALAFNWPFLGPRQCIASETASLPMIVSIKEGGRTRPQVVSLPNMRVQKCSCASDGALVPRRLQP
# [14] = molecular target: Calmodulin-1 (Homo sapiens) (UniProt P0DP23); assay: CALM1 binders on microarrays, EGTA buffer, profiling panel, biochemical, small-molecule microarray, Cy5-labelled CALM1 (AID 1111); conditions: Cy5-CALM1 binding fluorescence, higher = more signal;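 further: labelled calmodulin applied in Tris saline Tween buffer holding calcium plus EGTA and DTT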
# [15] = molecular target: Calmodulin-1 (Homo sapiens) (UniProt P0DP23); assay: calcium-bound CALM1 binders on microarrays, profiling panel, artefact control for SMM control-protein annotation, biochemical, small-molecule microarray, Cy5-labelled CALM1, plus calcium (AID 1112); conditions: Cy5-CALM1 binding fluorescence, higher = more signal;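 further: score merges spot fluorescence with signal to noise from triplicate slides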
# [16] = small-molecule microarray binders of probe aWnt5a, primary screen, biochemical, biotinylated probe, 635/667 nm fluorescence (AID 1113); conditions: higher = more signal; small-molecule microarray, probe aWnt5a, fluorescence unless noted;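 further: score merges 667 nm fluorescence intensity with signal-to-noise per printed feature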
# [17] = small-molecule microarray binders of probe aShh, primary screen, biochemical, biotinylated probe, 635/667 nm fluorescence (AID 1114); conditions: higher = more signal; small-molecule microarray, probe aShh, fluorescence unless noted;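 further: probe is biotin-labelled aShh protein from a stem cell growth factor screen; measures binding of labelled protein to compounds printed on the slide; score merges feature fluorescence at 667 nm with signal-to-noise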
# [18] = small-molecule microarray binders of probe aNog, primary screen, biochemical, biotinylated probe, 635/667 nm fluorescence (AID 1115); conditions: higher = more signal; small-molecule microarray, probe aNog, fluorescence unless noted;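 further: probe is biotinylated aNog protein used at 0.15 µg/mL for 1 h at 4 C; z-score combines 667 nm fluorescence of each spot with its signal to noise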
# [19] = molecular target: Torsin-1A-interacting protein 1 (Homo sapiens) (UniProt Q5JTV8); assay: LAP1 binders from COS7 cell lysate, primary screen, small-molecule microarray, 635/667 nm fluorescence (AID 1116); conditions: COS7-hLAP1 lysate binding, 635 nm fluorescence, higher = more signal
# Torsin-1A-interacting protein 1 (Homo sapiens), sequence (Q5JTV8 whole entry, looked up): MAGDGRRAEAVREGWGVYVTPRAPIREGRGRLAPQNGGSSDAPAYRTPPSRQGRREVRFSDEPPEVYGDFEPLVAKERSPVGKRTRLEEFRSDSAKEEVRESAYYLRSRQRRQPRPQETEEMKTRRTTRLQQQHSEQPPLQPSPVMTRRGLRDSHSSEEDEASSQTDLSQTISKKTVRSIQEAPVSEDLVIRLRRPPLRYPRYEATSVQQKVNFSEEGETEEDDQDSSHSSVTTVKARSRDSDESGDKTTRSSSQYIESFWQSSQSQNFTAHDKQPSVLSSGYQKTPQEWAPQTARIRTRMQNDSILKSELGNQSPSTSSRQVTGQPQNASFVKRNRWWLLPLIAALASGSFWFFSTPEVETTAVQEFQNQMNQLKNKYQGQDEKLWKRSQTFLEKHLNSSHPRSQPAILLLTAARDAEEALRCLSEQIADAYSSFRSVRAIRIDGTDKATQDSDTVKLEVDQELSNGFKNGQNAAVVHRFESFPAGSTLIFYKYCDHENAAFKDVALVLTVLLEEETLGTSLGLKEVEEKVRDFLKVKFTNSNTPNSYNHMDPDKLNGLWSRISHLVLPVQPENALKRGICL
# [20] = molecular target: Alpha-bungarotoxin (Bungarus multicinctus) (UniProt P60615); assay: alpha-bungarotoxin binders on microarray, profiling panel, artefact control for SMM control protein annotation, biochemical, small-molecule microarray, Alexa647 label, 635/667 nm fluorescence (AID 1117); conditions: alpha-BTX-A647 binding fluorescence, higher = more signal
# Alpha-bungarotoxin (Bungarus multicinctus), sequence (P60615 whole entry, looked up): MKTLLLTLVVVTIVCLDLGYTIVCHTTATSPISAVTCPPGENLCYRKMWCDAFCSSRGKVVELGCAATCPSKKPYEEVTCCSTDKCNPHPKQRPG
SMILES,composite z-score [1],composite z-score [2],composite z-score [3],z-score [4],composite z-score [5],composite z-score [6],composite z-score [7],composite z-score [8],composite z-score [9],composite z-score [10],composite z-score [11],z-score [12],composite z-score [13],composite z-score [14],composite z-score [15],composite z-score [16],composite z-score [17],composite z-score [18],composite z-score [19],composite z-score [20]
COC(=O)[C@@]1(Cc2ccccc2)[C@H]2c3cc(C(=O)N(C)C)[nH]c3C[C@H]2CN1C(=O)c1ccccc1,0.45,0.425,0.709,0.454 (inactive),-0.36,-1.15,-0.649,-1.32,-1.06,1.02,-0.452,-0.454,-0.476,0.157,0.136,0.0037,0.333,0.629,0.533,-0.0856
C[C@@H]1Cc2c(cnc3c2CN(C)CC3)CO1,0.0529,-0.228,-0.368,-0.377 (inactive),0.32,-0.117,1.15,0.336,0.662,1.09,-1.58,-0.491,0.894,-1.33,-0.882,-0.0221,0.149,-0.0689,-0.217,-0.138
CCc1cc2c(nc1CC)CCN(CCC(C)=NOC)C2,0.0885,-0.112,0.662,0.0386 (inactive),0.179,0.344,0.961,0.763,0.755,1.66,0.711,-1.06,0.802,-0.47,0.107,0.0375,-0.117,-0.148,1,-0.0978
CN1CCC(c2ccc(CO)cc2)=CC1C1CC1 (stereo not given),0.262,-0.368,-0.49,0.596 (inactive),0.179,-0.107,0.388,-0.196,0.429,0.939,0.0996,-0.954,0.163,-0.257,-0.691,-0.208,-0.0474,-0.198,-0.0443,0.0005
OCc1ccc(C2=CC(c3cccs3)N(Cc3cccc(OC(F)(F)F)c3)CC2)cc1 (stereo not given),0.916,-0.236,-0.0613,-1.18 (inactive),-0.0615,-0.123,-0.0657,0.107,0.0824,1.18,-0.307,-1.07,0.198,-0.573,-0.411,-0.091,-0.138,-0.244,0.221,0.934
C=C(CC1(CNP(=O)(c2ccccc2)c2ccccc2)CC1)c1ccccc1,1.34,0.19,0.752,-0.937 (inactive),0.213,-0.383,0.187,-0.77,-0.542,1.16,-0.872,-1,0.165,1.22,0.442,0.0597,-0.273,1.01,0.836,-0.108
COC(=O)[C@H]1[C@@H](O)[C@@]2(O)c3c(OC)cc(OC)cc3O[C@@]2(c2ccc(OC)cc2)[C@@H]1c1ccccc1,0.373,-0.193,-0.482,-1.89 (inactive),0.384,0.586,0.628,0.554,0.962,0.0587,0.828,1.91,0.473,0.371,-0.402,-0.0606,0.0684,0.117,0.537,0.611
COC(=O)[C@@]1(Cc2ccccc2)[C@H]2c3cc(C(=O)N(C)C)n(C)c3C[C@H]2CN1C(=O)c1ccccc1,1.5,-0.0842,0.836,-0.806 (inactive),0.358,-0.214,0.0444,-0.443,-0.631,1.09,-1.91,-1.42,-0.611,1.96,0.514,-0.107,0.214,1.65,2.25,0.0882
CCOC(=O)[C@H]1CC=C2C(=O)Oc3ccccc3[C@@H]21,-0.283,-0.295,0.521,-0.0119 (inactive),-0.375,-0.45,-0.695,-0.77,-1.06,0.0965,0.252,-1.93,-0.562,-0.229,-0.42,-0.129,-0.366,0.356,-1.28,-0.0764
COC(=O)[C@H]1C(=O)c2ccccc2O[C@@](C(=O)OC)(c2ccccc2)[C@@H]1c1ccccc1,0.118,-0.246,-0.354,-0.959 (inactive),0.232,-0.831,0.0442,-0.27,0.435,0.315,-0.853,-0.424,0.104,-0.558,-0.268,-0.0519,-0.352,-0.367,-0.271,-0.579
COC(=O)[C@H]1[C@H](c2ccccc2)C(=O)[C@]2(O)c3ccccc3O[C@@]12c1ccccc1,0.219,-0.291,-0.463,-1.58 (inactive),0.37,0.423,0.437,0.419,0.314,-0.228,0.304,0.0741,0.832,0.384,-0.0524,-0.131,0.0048,-0.293,0.106,0.0914
CCOC(=O)[C@H]1CC=C2C(=O)Oc3ccc(Br)cc3[C@@H]21,1.07,-0.0951,0.667,0.123 (inactive),-0.79,0.254,-1.34,-1.51,-1.48,-1.85,0.891,-3.69,-1.91,1.27,0.0172,-0.0118,0.151,0.884,0.501,1.65
CCCC[C@@H]1C[C@H]1[C@@H](NP(=O)(c1ccccc1)c1ccccc1)c1ccc(Cl)cc1,-0.168,0.294,0.988,-3.54 (inactive),-0.668,-0.924,-1.5,-1.57,-0.818,1.18,-1.21,-0.657,-1.67,1.14,1.32,0.0403,0.254,0.633,-0.314,-0.0059
C=C(CC1(C(C)NP(=O)(c2ccccc2)c2ccccc2)CC1)c1ccccc1 (stereo not given),0.742,0.364,0.803,-4.59 (inactive),0.623,0.0363,-0.636,-0.0868,-0.237,0.853,1.48,-1.52,-0.867,0.962,0.945,0.23,0.128,0.804,1.32,0.468
C[C@@H]1OC=C2[C@@H](O)[C@H]3O[C@H]3C(=O)[C@]23[C@H]1[C@H]1C2=C([C@@H](O)[C@H]4O[C@H]4C2=O)[C@@H]3O[C@@H]1C,-0.636,-0.0177,-0.572,0.802 (inactive),0.0109,-0.349,0.367,0.22,0.568,0.503,-2.16,-1.29,0.425,-1.11,-0.718,-0.224,-0.2,-0.244,0.0387,-0.244
COC(=O)C1(C)C=C2C(=C(C)C(=O)C2C)CN1 (stereo not given),-0.656,0.859,0.944,0.522 (inactive),-0.618,-0.623,-0.885,-0.729,-0.706,1.11,-0.131,-0.0365,-0.412,-0.423,0.0902,-0.113,0.381,1.48,1.18,-0.313
